Where “and” joins values, the source holds several entries; their conditions need not be identical. Identical values can stand only once. About 30 (1%) of roughly 2,100 compounds were called active.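 How the source made its calls: active means compounds whose mean binding response over two repeats is below 75% of the DMSO control; inactive means the rest.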 The list is a sample of the results.
What follows are compounds tested against Desmoglein-3 (Homo sapiens) (UniProt P32926) (assay: blockers of pemphigus antibody–desmoglein-3 interaction – biochemical, cherry pick 1, bead-based, flow cytometry, confirmation (AID 588466;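 further: 100% = 2% DMSO vehicle and 0% = excess soluble DSG3 blocking control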)). Conditions: Protein G beads with DSG3, scFv-GFP binding, at 10 µM, active compounds read low.
Sequence of Desmoglein-3 (Homo sapiens) (P32926 whole entry, looked up): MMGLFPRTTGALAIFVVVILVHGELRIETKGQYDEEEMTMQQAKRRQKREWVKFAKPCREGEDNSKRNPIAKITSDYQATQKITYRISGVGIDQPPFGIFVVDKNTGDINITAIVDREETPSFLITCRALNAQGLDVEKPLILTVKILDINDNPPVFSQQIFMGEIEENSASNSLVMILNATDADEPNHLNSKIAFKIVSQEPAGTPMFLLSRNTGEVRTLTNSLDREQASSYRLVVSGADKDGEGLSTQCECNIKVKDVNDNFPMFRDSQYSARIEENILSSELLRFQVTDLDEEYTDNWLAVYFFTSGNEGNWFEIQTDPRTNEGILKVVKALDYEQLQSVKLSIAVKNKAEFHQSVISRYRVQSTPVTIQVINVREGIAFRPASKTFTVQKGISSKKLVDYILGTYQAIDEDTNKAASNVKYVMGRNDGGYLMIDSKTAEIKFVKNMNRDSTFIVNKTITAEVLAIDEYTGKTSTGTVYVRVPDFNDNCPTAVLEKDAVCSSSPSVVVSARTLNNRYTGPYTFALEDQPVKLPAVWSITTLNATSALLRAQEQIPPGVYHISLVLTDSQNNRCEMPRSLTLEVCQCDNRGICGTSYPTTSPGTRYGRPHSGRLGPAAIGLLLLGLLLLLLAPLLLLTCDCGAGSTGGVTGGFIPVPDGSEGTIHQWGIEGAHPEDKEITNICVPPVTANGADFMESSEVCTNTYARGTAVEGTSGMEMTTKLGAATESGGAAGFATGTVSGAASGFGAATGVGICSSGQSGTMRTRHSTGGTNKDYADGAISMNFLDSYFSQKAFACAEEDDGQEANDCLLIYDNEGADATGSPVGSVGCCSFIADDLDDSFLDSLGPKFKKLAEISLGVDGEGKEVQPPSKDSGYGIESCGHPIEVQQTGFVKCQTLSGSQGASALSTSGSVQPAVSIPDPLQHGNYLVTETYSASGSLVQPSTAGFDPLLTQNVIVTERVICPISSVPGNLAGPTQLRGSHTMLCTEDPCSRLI
NNc1nc2c(-c3ccc(Cl)cc3)nnn2c2ccccc12 was tested, and the binding response (% of DMSO) was 91.9% (inactive).
For CCc1nnc(NC(=O)CCN(c2ccc(C)cc2)S(=O)(=O)c2ccccc2)s1, the binding response (% of DMSO) was 103% (inactive).
For CC(=O)Nc1ccc(S(=O)(=O)NCc2ccc3c(c2)cc(C)n3C)cc1, the binding response (% of DMSO) was 99.3% (inactive).
With CC(=O)c1cc2c(cc1NC(=O)c1ccc(Cl)cc1)OCCO2 the binding response (% of DMSO) was 87.5% (inactive).
For Cc1ccc(S(=O)(=O)N2CCCCC2)cc1NC(=O)CCNC(=O)c1ccccc1Cl, the binding response (% of DMSO) was 98.5% (inactive).
O=C(NCc1ccccc1)C1CCN(S(=O)(=O)c2cccc3cccnc23)CC1 was tested, and the binding response (% of DMSO) was 109% (inactive) and 103% (inactive).
In the case of COc1ccc(NC(=O)c2ccc(NC(=O)CN3CCN(c4ccccc4)CC3)cc2)cc1, the binding response (% of DMSO) is reported as 90.4% (inactive).
COC(=O)c1ccc(NC(=O)COc2ccc3c(c2)OCO3)cc1 was tested, and the binding response (% of DMSO) was 102% (inactive).
With CCOc1ccc2c(c1)C(NC(C)=O)C(=O)N2CCN1CCOCC1 (configuration not stated) the binding response (% of DMSO) was 97.4% (inactive).
With Nc1nc(SCc2nnc(SCC(=O)O)n2-c2ccccc2)nc2sc3c(c12)CCCC3 the binding response (% of DMSO) was 106% (inactive).
In the case of Cc1cnc(NS(=O)(=O)c2ccccc2)c(C)n1, the binding response (% of DMSO) is reported as 98.8% (inactive).
For O=C(CN1CCN(S(=O)(=O)c2ccccc2)CC1)Nc1cccc(C(F)(F)F)c1, the binding response (% of DMSO) was 110% (inactive).
In the case of COc1cc(CN2CCC(n3nccc3NC(=O)C3CC3)CC2)cc(OC)c1, the binding response (% of DMSO) is reported as 104% (inactive).
Cc1ccsc1-c1nc(-c2ccccc2)c(-c2ccccc2)[nH]1 was tested, and the binding response (% of DMSO) was 77.9% (inactive).
COc1ccc(CC(=O)OCC(=O)NCc2ccc3c(c2)OCO3)cc1OC was tested, and the binding response (% of DMSO) was 99.5% (inactive).
CCOc1ccc(-n2nc3ccc(NC(=O)c4ccc5c(c4)OCCO5)cc3n2)cc1 was tested, and the binding response (% of DMSO) was 85.4% (inactive).
For COc1ccc(CCn2nnnc2C(C(C)C)N2CCN(c3ncccn3)CC2)cc1OC (configuration not stated), the binding response (% of DMSO) was 96.4% (inactive).
In the case of CC(C)[C@H](NC(=O)N1c2ccccc2NC(=O)[C@@H]1C(C)C)C(=O)N[C@@H](Cc1c[nH]c2ccccc12)C(=O)O, the binding response (% of DMSO) is reported as 105% (inactive).
For S=C(NCCCN1CCOCC1)N1CCN(c2cccc(Cl)c2)CC1, the binding response (% of DMSO) was 100% (inactive).
With COCC(C)n1c(C)cc(C(=O)COC(=O)c2nn(C)c(=O)c3ccccc23)c1C (configuration not stated) the binding response (% of DMSO) was 98.2% (inactive).
With C[C@H](CO)N1C[C@H](C)[C@@H](CN(C)Cc2ccc(-c3ccccc3)cc2)Oc2c(NS(=O)(=O)c3cn(C)cn3)cccc2C1=O the binding response (% of DMSO) was 98.2% (inactive).
In the case of COc1ccc(C(=O)NCc2ccc(C)cc2)cc1S(=O)(=O)N1CCCC1, the binding response (% of DMSO) is reported as 105% (inactive).
With COc1ccc(OC)c(NS(=O)(=O)c2ccc(-c3coc(C)n3)cc2)c1 the binding response (% of DMSO) was 97.3% (inactive).
With COc1ccccc1-c1cc(N)n(S(=O)(=O)c2ccc(F)c(C)c2)n1 the binding response (% of DMSO) was 100% (inactive).
With Cc1nc(SCc2nc3c([N+](=O)[O-])cccc3[nH]2)c2oc3ccccc3c2n1 the binding response (% of DMSO) was 108% (inactive).
For COc1ccc(NC(=O)c2cc(-c3ccc(C)o3)nc3ccccc23)cc1OC, the binding response (% of DMSO) was 103% (inactive).
In the case of COc1ccc(-c2nc(C#N)c(NCc3ccccc3Cl)o2)cc1, the binding response (% of DMSO) is reported as 89.4% (inactive).
In the case of CCCCN(CCCC)C(=O)c1cc(Cl)ccc1[N+](=O)[O-], the binding response (% of DMSO) is reported as 98.8% (inactive).
COc1ccc(CNC(=O)c2ccc(Cl)c(NC3=NC4CS(=O)(=O)CC4S3)c2)cc1 (configuration not stated) was tested, and the binding response (% of DMSO) was 104% (inactive).
Cc1ccc(N2CCN(S(=O)(=O)c3nnc(NC(=O)c4ccccc4)s3)CC2)cc1 was tested, and the binding response (% of DMSO) was 98.7% (inactive).
With CCOc1cccc(C(=O)Nc2ccc(N3CCN(S(C)(=O)=O)CC3)cc2)c1 the binding response (% of DMSO) was 90.8% (inactive).
In the case of C=CCn1c(O)c(C2=c3ccccc3=NC2=O)s/c1=N/c1nccs1, the binding response (% of DMSO) is reported as 71.7% (inactive).
With CCN(CC)c1ccc(/C=N/N2C(=O)c3ccccc3C2=O)cc1 the binding response (% of DMSO) was 102% (inactive).
With O=C(CSc1n[nH]c(-c2ccco2)n1)Nc1ccccc1Cl the binding response (% of DMSO) was 101% (inactive).
For COc1ccc(CCNC(=O)COc2cccc(-n3cnnn3)c2)cc1, the binding response (% of DMSO) was 108% (inactive).
CSCCC(NC(=O)C1CCC(C)CC1)C(=O)OCC(=O)c1ccc(Cl)cc1 (configuration not stated) was tested, and the binding response (% of DMSO) was 107% (inactive).
In the case of CCOc1ccc(C(=O)Nc2cccc3cccnc23)cc1, the binding response (% of DMSO) is reported as 93% (inactive).
With CCOC(=O)Cc1csc(NC(=O)COc2ccccc2)n1 the binding response (% of DMSO) was 99.8% (inactive).
In the case of Nc1cccc(C(=O)c2ccccc2C(=O)O)c1, the binding response (% of DMSO) is reported as 98.2% (inactive).
With COc1ccc(Cl)c(NC(=O)NCCN2CCN(c3ccccc3)CC2)c1 the binding response (% of DMSO) was 67.9% (active).
For Cc1cc2oc(=O)cc(-c3ccccc3)c2c(C)c1-c1ccc(F)c(Cl)c1, the binding response (% of DMSO) was 105% (inactive).
For COc1ccc(Oc2nnc(-c3ccccc3)cc2C#N)cc1, the binding response (% of DMSO) was 94.9% (inactive).
In the case of O=C(CSc1nc(=O)[nH]c2c1CCCC2)Nc1ccc(F)cc1F, the binding response (% of DMSO) is reported as 106% (inactive).
With COc1ccc(CNS(=O)(=O)c2cn(C)c(=O)n(C)c2=O)cc1 the binding response (% of DMSO) was 95% (inactive).
With COc1ccc(NC(=O)CN(C)Cc2cccs2)cc1Cl the binding response (% of DMSO) was 105% (inactive).
N#Cc1c(-c2ccc(F)cc2)cc(-c2ccccc2)nc1SCC(=O)NCC(=O)O was tested, and the binding response (% of DMSO) was 99.8% (inactive).
For COc1ccc(CNC(=O)C(C)n2nc(C)c3c(C)n(-c4ccccc4)nc3c2=O)c(OC)c1 (configuration not stated), the binding response (% of DMSO) was 95.7% (inactive).
For Clc1ccc(-[n+]2c(-c3cccc(Br)c3)[nH]c3nc4ccccc4nc32)cc1, the binding response (% of DMSO) was 90.4% (inactive).
CC1=C(C(N)=O)C(c2cccnc2)n2nc(SCc3ccccc3Cl)nc2N1 (configuration not stated) was tested, and the binding response (% of DMSO) was 103% (inactive).
For Cc1nc(N)sc1-c1csc(Nc2ncccn2)n1, the binding response (% of DMSO) was 95.9% (inactive).
With CC(=O)c1ccc(OCC(O)CN2CC(C)OC(C)C2)cc1 (configuration not stated) the binding response (% of DMSO) was 104% (inactive).
With CCOc1ccc2nc(NC(=O)c3ccc(S(=O)(=O)N4CCOCC4)cc3)sc2c1 the binding response (% of DMSO) was 77.7% (inactive).
COC(=O)c1oc2ccc(Cl)cc2c1NC(C)=O was tested, and the binding response (% of DMSO) was 100% (inactive).
With CCOC(=O)c1nn(-c2ccccc2)c(=O)c2c(NC(C)=O)scc12 the binding response (% of DMSO) was 111% (inactive).
With O=C(CCCCCCN1C(=O)c2ccccc2C1=O)NC1CCCCC1 the binding response (% of DMSO) was 105% (inactive).
With CCOC(=O)c1sc(NC(=O)C(CC)Sc2nccn2C)nc1C (configuration not stated) the binding response (% of DMSO) was 105% (inactive).
With COc1ccc(CNC(=O)c2cnc(C)cn2)cc1 the binding response (% of DMSO) was 101% (inactive).

Reference: PubChem BioAssay AID588466 (NMMLSC, 2011)
